The campaign covered roughly 16,000 compounds. About 4,000 (25%) were called active. Another 26% or so got no clear call; they are omitted. Calls come from the whole dose curve; as a rule, active = well fitted curve in the direction sought with a large enough effect; inconclusive = small, poorly fitted or top-dose-only effect, or effect the other way; inactive = no such curve, though single readings can be large or run the other way. A selection follows.
% is set by controls: 0 for no effect and ±100 for the full control effect.

Sequence of Cytochrome P450 2C9 (Homo sapiens) (P11712 whole entry, looked up): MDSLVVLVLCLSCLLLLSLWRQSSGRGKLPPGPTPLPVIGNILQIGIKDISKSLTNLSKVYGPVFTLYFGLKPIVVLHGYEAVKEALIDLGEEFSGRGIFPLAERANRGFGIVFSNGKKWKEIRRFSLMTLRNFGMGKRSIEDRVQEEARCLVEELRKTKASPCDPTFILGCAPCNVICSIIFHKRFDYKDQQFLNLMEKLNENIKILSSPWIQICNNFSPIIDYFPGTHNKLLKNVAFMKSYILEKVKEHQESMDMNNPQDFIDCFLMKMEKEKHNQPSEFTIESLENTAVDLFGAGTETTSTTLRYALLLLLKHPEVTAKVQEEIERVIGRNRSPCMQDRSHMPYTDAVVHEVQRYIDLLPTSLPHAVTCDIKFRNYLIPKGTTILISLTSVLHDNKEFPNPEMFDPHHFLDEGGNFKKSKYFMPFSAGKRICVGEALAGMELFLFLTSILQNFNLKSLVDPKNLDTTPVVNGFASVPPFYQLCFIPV

The assay has as its target Cytochrome P450 2C9 (Homo sapiens) (UniProt P11712). Briefly: Cytochrome panel assay with activity outcomes. Conditions: recombinant CYP, pro-luciferin dealkylation, luminescence, p450-cyp2c9; series mostly up to 57.1 µM; activity, negative = inhibition: at the top concentration.
`CC(C)(C)c1ccc(OCC(=O)O)c(Cl)c1`: the activity, negative = inhibition is -19.9% [at 11.4 µM] (inactive).
Same read-out and setting: in the case of `O=C(N/N=C1/C[C@@H](O)[C@@H](O)[C@@H]2[C@H]3C(=O)N(c4ccc(F)cc4F)C(=O)[C@@H]3CC[C@H]12)OCc1ccccc1` it was -11.6% [at 11.4 µM] (inactive).
For the molecule `CC1(C)SC(=S)N(Cc2ccc3c(c2)OCO3)C1N(O)C(=O)NC1CCCCC1` (stereo not drawn), the AC50 is 3.55 µM (active).
With `CCC(=O)Nc1nnc(C(C)(C)C)s1`, the “activity, negative = inhibition” value is -24.6% (inactive).
The same measure, in the same setting: in the case of `COc1ccccc1-c1cc(Nc2ccn[nH]2)ncn1` it was -3.07% [at 2.29 µM] (inactive).
Same read-out and setting: then `CC1(C)C2([N+](=O)[O-])CN3CC1([N+](=O)[O-])CN(C2)C3c1ccccc1` (stereo not drawn), with -20.9% (inactive).
As for `COc1cc(N2CCOCC2)ncn1`, the “activity, negative = inhibition” value was -23.1% (inactive).
With `CCOC(=O)c1c(C)nc2c(c1-c1ccc(OC)cc1)C(=O)CC(C)(C)C2`, the AC50 is 15.8 µM (active).
As to `COc1ccc(-c2ccc(=N)n(CCCC(=O)O)n2)cc1`, the AC50 was 3.16 µM (active).
For `Cc1ccc(-c2csc(N3CCC(NS(=O)(=O)c4ccc5c(c4)OCCO5)CC3)n2)cc1`, the AC50 was 3.55 µM (active).
In the case of `C[C@H](CN(C)C)C(=O)c1ccccc1C(=O)O`, the activity, negative = inhibition was 4.19% [at 11.4 µM] (inactive).
Same read-out and setting: in the case of `NC(N)=Nc1ccc(Cl)cc1` it was 27% (inactive).
For the molecule `CC(C)Oc1ccc2ccccc2c1C=O`, the AC50 was 10 µM (active).
As to `CO[C@@H]1COC(=O)[C@@H](CCSC)NC(=O)C/C=C\[C@@H](C)COC(=O)CCC[C@H]1C`, the activity, negative = inhibition is -5.5% [at 11.4 µM] (inactive).
On to `CCOC(=O)c1c(C(C)(C)C)oc2ccc(O)cc12`, for which the AC50 was 20 µM (active).
Regarding `CC(C)(C)NC(=S)Nc1ccc(Nc2ccccc2)cc1`, the AC50 was 7.08 µM (active).
For the molecule `Cc1ccccc1-c1cncnc1NCc1ccccc1`, the activity, negative = inhibition is -7.47% [at 2.29 µM] (inactive).
On the same count and under the same terms, in the case of `c1cc(CNCCN2CCNCC2)ccn1` it was -4.43% [at 11.4 µM] (inactive); in that of `C[C@@]12CCC(=O)C=C1CC[C@@H]1[C@@H]2[C@H](O)C[C@]2(C)[C@@H]1CC[C@]2(O)C(=O)CO`, -1.37% [at 25.6 µM] (inactive).
Same read-out and setting: in the case of `CN(C)C(=O)c1ccc(-c2nccc(N(C)Cc3ccco3)n2)cc1` it was 0.769% [at 2.29 µM] (inactive).
As to `COC(=O)[C@@]1(Cc2ccc(OC)cc2)[C@H]2c3cc(C(=O)N4CCCC4)n(CCCNc4ncc(C(F)(F)F)cc4Cl)c3C[C@H]2CN1C(=O)c1ccccc1`, the AC50 was 7.94 µM (active).
The same measure, in the same setting: in the case of `CCOC(=O)c1cccc2c1-c1ccccc1/C2=N/O` it was 8.91 µM (active).
For the molecule `CC(C)c1ccccc1S(=O)c1ccccc1C(C)(C)O` (stereo not drawn), the activity, negative = inhibition is -18.2% [at 11.4 µM] (inactive).
As for `N#Cc1cccc(-c2cncnc2NCc2cccnc2)c1`, the activity, negative = inhibition was 6.75% [at 2.29 µM] (inactive).
On to `CCN1C(=O)[C@H]2[C@H]3[C@H](O)[C@H](O)C/C(=N/OC[C@@H](O)COCc4ccco4)[C@H]3CC[C@@H]2C1=O`, for which the activity, negative = inhibition was 1.57% [at 11.4 µM] (inactive).
On the same count and under the same terms, then `OCCCNc1ncnc2[nH]ncc12`, with -4.6% [at 11.4 µM] (inactive); and `CCOC(=O)c1cnn(CCOC(=O)C(C)(C)C)c1NC(=O)C(C)(C)C`, with -32.9% (inactive).
Take `CC1CCOC2(O1)C(=O)N(CN1CCN(c3ccccc3F)CC1)c1ccccc12` (stereo not drawn): the “activity, negative = inhibition” value is 24.7% (inactive).
On the same count and under the same terms, in the case of `CC1(C)S[C@@H]2[C@H](NC(=O)[C@H](C(=O)O)c3ccsc3)C(=O)N2[C@H]1C(=O)O` it was 27.8% [at 25.6 µM] (inactive); in that of `C[C@@H](CNC(N)=O)NC(N)=O`, 20.8% [at 11.4 µM] (inactive).
In the case of `O=C(O)CSc1ncnc2sc3c(c12)CCC3`, the “activity, negative = inhibition” value is -25.3% (inactive).
Take `CN(C)CCOC(=O)c1ccc(N)cc1`: the activity, negative = inhibition was -8.18% [at 11.4 µM] (inactive).
`Cc1cc(O)c(C(C)C)cc1N=Cc1ccccc1O`: the AC50 is 0.631 µM (active).
Take `COc1ccc2c(c1)-c1ccccc1S(=O)(=O)N2C`: the concentration at half-maximal activity (AC50) is 14.1 µM (active).
The same measure, in the same setting: in the case of `CN(C)c1ncc2nc(CCc3ccccc3)c(=O)n(CCc3ccccc3)c2n1` it was 12.6 µM (active).
For the molecule `C/C(CCN1CCc2nc(-c3ccccc3)c(-c3ccccc3)cc2C1)=N\OC[C@@H](O)[C@@H]1O[C@@H]2OC(C)(C)O[C@@H]2[C@H]1O`, the activity, negative = inhibition was -8.77% [at 11.4 µM] (inactive).
Take `N#Cc1c(-c2ccccc2)nc2n(c1=O)CCS2`: the “activity, negative = inhibition” value was -5.83% (inactive).
On the same count and under the same terms, in the case of `CN1CCC[C@@H]1CCO[C@](C)(c1ccccc1)c1ccc(Cl)cc1` it was 2.58% [at 25.6 µM] (inactive); in that of `C[C@@H](CC(=O)O)[C@@H](N)C(=O)O`, -21.2% (inactive).
On to `C/C(=N/NC(=O)c1ccc(C)s1)c1cccc(NC(=O)COc2ccc(Cl)cc2C)c1`, for which the AC50 is 1.26 µM (active).
For the molecule `Cc1ccc(S(=O)(=O)NC(=O)NN2C[C@H]3CCC[C@@H]3C2)cc1`, the activity, negative = inhibition was 16.2% [at 25.6 µM] (inactive).
Consider `c1ccc(-c2nc(N3CCCCCC3)nc(-n3ccnc3)n2)cc1`, for which the AC50 is 5.01 µM (active).
Regarding `COc1cccc(OC)c1C(=O)NC(=S)N1CCN(c2ccc(C(F)(F)F)cc2[N+](=O)[O-])CC1`, the AC50 is 0.355 µM (active).
Turning to `Clc1ccc2[nH]cc(-c3nnnn3-c3ccccc3)c2c1`, the AC50 was 5.01 µM (active).
Regarding `COC(=O)[C@H](C)[C@@H]1C[C@@]1(C)[C@@H](NC(=O)OCc1ccccc1)c1ccccc1`, the AC50 was 5.01 µM (active).
On the same count and under the same terms, then `Cn1c(=O)c(-c2ccc(Cl)cc2)nc2cnc(Oc3ccccc3)nc21`, with “inactive”.
Regarding `Cc1ccc(-n2c(C)cc(/C=C(\C#N)C(=O)NCC3CCCO3)c2C)cc1` (stereo not drawn), the AC50 is 17.8 µM (active).
For the molecule `COC(=O)c1ccccc1NC(=O)CSc1nnc(C(CO)NC(=O)c2ccccc2Cl)n1C` (stereo not drawn), the “activity, negative = inhibition” value was -28.2% (inactive).
In the case of `Cc1cc(Nc2ccc(Cl)cc2)nc(N)n1`, the “activity, negative = inhibition” value was 1.54% (inactive).
Still for that read-out and setting: in the case of `CCCC(=O)Nc1nc(C(=O)OCC)cs1` it was -26.8% (inactive).
As to `Cc1cc(=O)oc(C)c1C(=O)NCc1ccccc1`, the AC50 result is “inactive”.
Take `COc1ccc(CCN2CC34C=CC(O3)C(C(=O)NCc3ccccc3)C4C2=O)cc1OC` (stereo not drawn): the “activity, negative = inhibition” value was -25.5% (inactive).
On to `O=C(c1cnccn1)N1CCC2(CC1)CCN(c1ccccn1)CC2`, for which the “activity, negative = inhibition” value was 0.265% (inactive).
Same read-out and setting: then `Cc1ccc(C(C(=O)NC2CCCCC2)N(CC2CCCO2)C(=O)CNC(=O)c2cccs2)cc1` (stereo not drawn), with -15.9% (inactive).
Turning to `CSC1=C(C#N)C(c2ccccc2Cl)C2=C(N1)c1ccccc1C2=O` (stereo not drawn), the AC50 is 1 µM (active).
Turning to `Cc1cc(C)c(NC(=O)C(C)Sc2nnc(-c3ccco3)n2-c2ccccc2)c(C)c1` (stereo not drawn), the AC50 is 10 µM (active).
Same read-out and setting: then `O=C(Nc1cccn(Cc2c(Cl)cccc2Cl)c1=O)c1ccc(Cl)cc1Cl`, with 3.55 µM (active).
Regarding `CN(C)c1ncc2nc(-c3ccccc3)c(=O)n(CCc3ccccc3)c2n1`, the AC50 is 0.631 µM (active).
For the molecule `CC(C)CC(=O)N1CCN(Cc2cccc(F)c2)CC1`, the AC50 is 0.0251 µM (active).
In the case of `COc1ccc(NC(=S)Nc2ccccc2)cc1`, the activity, negative = inhibition was -15.3% [at 11.4 µM] (inactive).
Same read-out and setting: in the case of `Cc1ccccc1-c1cc(NCc2ccccc2)ncn1` it was -15.2% [at 2.29 µM] (inactive); in that of `COCCNc1nc(-c2cccc(OC)c2)nc2ccccc12`, -26.4% [at 2.29 µM] (inactive).
In the case of `Cc1nc(SCc2cccc(Oc3ccccc3)c2)n[nH]1`, the AC50 is 15.8 µM (active).
For `CC(C)CC1NC(=S)N(C2CCCCC2)C1=O` (stereo not drawn), the AC50 was 17.8 µM (active).
The same measure, in the same setting: then `CC(Sc1nc(-c2ccccc2)cc(C(F)(F)F)n1)C(=O)N1CCCCC1` (stereo not drawn), with 8.91 µM (active).
In the case of `CCOc1cc(CNCCCN2CCOCC2)cc(Br)c1OCC(=O)Nc1cccc(C(F)(F)F)c1`, the “activity, negative = inhibition” value is -9.88% (inactive).
As to `CCCC[C@@H]1C[C@H]1C(NC(=O)c1ccc(-c2ccccc2)cc1)c1ccc(-c2ccccc2)cc1` (stereo partly drawn), the “activity, negative = inhibition” value is 8.19% (inactive).
With `O=C(c1ccco1)N1CCC[C@@]2(CCN(Cc3nccs3)C2)C1`, the “activity, negative = inhibition” value is -3.46% (inactive).
As to `O=C(O)c1c(-c2c3ccc(=O)cc-3oc3cc(O)ccc23)cc2ccccc2c1-c1ccccc1`, the activity, negative = inhibition is 13% [at 11.4 µM] (inactive).
On the same count and under the same terms, in the case of `N=C(N)SCCCN` it was 7.79% [at 11.4 µM] (inactive).
For `CCCCN(C)S(=O)(=O)c1ccc(C(=O)Nc2nnc(CSC)o2)cc1`, the AC50 is 0.794 µM (active).
On to `CC1(C)N=C(N)N=C(N)N1c1cccc(OCc2cccc([N+](=O)[O-])c2)c1`, for which the activity, negative = inhibition is -1.87% [at 11.4 µM] (inactive).
Still for that read-out and setting: in the case of `O=C(O)CSc1nc2ccccc2[nH]1` it was -8.67% [at 11.4 µM] (inactive).
For the molecule `Cc1cnc(CNc2ccnc(-c3ccc(N(C)C)cc3)n2)cn1`, the activity, negative = inhibition is 1.73% [at 2.29 µM] (inactive).
Same read-out and setting: in the case of `C[C@@H](N1CCOCC1)[C@@](O)(c1ccccc1)c1ccccn1` it was 16.5% [at 11.4 µM] (inactive).
On to `O=C(O)c1nnsc1-c1csnn1`, for which the activity, negative = inhibition is -13.9% [at 11.4 µM] (inactive).
Still for that read-out and setting: in the case of `CC(C)(C)C(=O)[C@H]([C@@H](c1ccccc1)N1CCOCC1)N1CCOCC1` it was 3.46% [at 11.4 µM] (inactive).
Consider `CCCc1cc(=O)[nH]c(SCc2cc(Cl)ccc2OC(F)F)n1`, for which the AC50 is 2.82 µM (active).
Consider `N#Cc1ccc(OC(=O)c2ccc(N=C(N)N)cc2)cc1`, for which the “activity, negative = inhibition” value was 12.7% [at 11.4 µM] (inactive).
Take `O=C(COc1ccc(Cl)cc1)N1CCN(Cc2ccc3c(c2)OCO3)CC1`: the activity, negative = inhibition is -34.1% [at 25.6 µM] (inactive).
With `O=C(c1cc(C(F)(F)F)cc(C(F)(F)F)c1)N1CCC[C@@]2(CCN(c3ccccn3)C2)C1`, the “activity, negative = inhibition” value was -4.83% (inactive).
`CO[C@@H](C(C)C)[C@@H](C)[C@@H]1OC(=O)C[C@@H]1O`: the activity, negative = inhibition is -15.2% [at 11.4 µM] (inactive).
As for `C=CCSc1nc2c(sc3nc(C)cc(C)c32)c(=O)[nH]1`, the AC50 is 7.94 µM (active).
`CCOCC(=O)Nc1cc(C(=O)Nc2ccccc2)ccc1Cl`: the concentration at half-maximal activity (AC50) is 5.62 µM (active).
As for `O=C(O)CC[C@@H](C(=O)O)N1C(=O)[C@@H]2[C@@H]3CC[C@H](C3)[C@@H]2C1=O`, the activity, negative = inhibition was 12.5% [at 11.4 µM] (inactive).
On the same count and under the same terms, in the case of `CC(=O)OC[C@@H]1O[C@@H](O/N=C2/C[C@@H](O)[C@@H](O)[C@@H]3[C@@H]4C(=O)N(C(C)(C)C)C(=O)[C@H]4CC[C@H]23)[C@H](OC(C)=O)[C@H](OC(C)=O)[C@@H]1OC(C)=O` it was 2.66% [at 11.4 µM] (inactive).
For `Cc1ccccc1-c1nc(N(C)Cc2ccco2)c2ccccc2n1`, the activity, negative = inhibition is -11% [at 2.29 µM] (inactive).
As to `O=C1CCCN1c1ccc(S(=O)(=O)Oc2cccc(Cl)c2)cc1[N+](=O)[O-]`, the AC50 is 11.2 µM (active).

These data come from PubChem BioAssay AID1851 (National Center for Advancing Translational Sciences (NCATS), 2009).
